# Source: PubChem BioAssay (EPA / NIEHS)
# Calls of active or inactive are those of the source. How the source made its calls: active means hit-call score of the fitted dose curve at least 0.9, where 1 is the maximum; inactive means score below 0.9.
# What was measured:
# Details in all cases: mRNA level, 48 h; actives raise or lower the signal
# [1] = read-out: Alkaline Phosphatase, Placental (ALPP) gene, ALPP (gene 250); assay: LTEA_HepaRG_ALPP: Life Technologies and Expression Analysis (LTEA) Assay for Alkaline Phosphatase, Placental (ALPP) gene using HepaRG (AID 2283468)
# Outline: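 Differentiated human HepaRG cells were plated and cultured 48 h, then exposed in duplicate for 48 h in serum-free induction medium to eight half-log concentrations from 100 uM in 0.5% DMSO. ALPP mRNA was measured by TaqMan qRT-PCR, normalized to ACTB, GAPDH, POLR2A.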
# [2] = read-out: Bcl-2 (BAD) gene, BAD (gene 572); assay: LTEA_HepaRG_BAD: Life Technologies and Expression Analysis (LTEA) Assay for Bcl-2 (BAD) gene using HepaRG (AID 2283469)
# Outline: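 Differentiated HepaRG cells were exposed in duplicate in 0.5% DMSO for 48 h to eight-point half-log concentrations up to 100 uM. BAD mRNA was measured by Fluidigm TaqMan qRT-PCR, normalized to ACTB, GAPDH and POLR2A, and fitted bidirectionally against DMSO.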
# [3] = read-out: Bcl-2 (BAX) gene, BAX (gene 581); assay: LTEA_HepaRG_BAX: Life Technologies and Expression Analysis (LTEA) Assay for Bcl-2 (BAX) gene using HepaRG (AID 2283470)
# Outline: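 Differentiated human HepaRG cells, plated 48 h then switched to serum-free induction medium, were exposed 48 h to 8 half-log concentrations up to 100 uM in 0.5% DMSO; BAX mRNA measured by qRT-PCR, normalized to ACTB, GAPDH, POLR2A.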
# [4] = read-out: adenosine kinase (ADK) gene, ADK (gene 132); assay: LTEA_HepaRG_ADK: Life Technologies and Expression Analysis (LTEA) Assay for adenosine kinase (ADK) gene using HepaRG (AID 2283471)
# Outline: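 Differentiated HepaRG cells dosed 48 h in serum-free induction medium, 0.5% DMSO vehicle, eight half-log concentrations from 100 uM, in duplicate. ADK mRNA by TaqMan qRT-PCR normalised to ACTB, GAPDH, POLR2A; bidirectional fit versus DMSO.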
# [5] = read-out: Alpha-fetoprotein (AFP) gene, AFP (gene 174); assay: LTEA_HepaRG_AFP: Life Technologies and Expression Analysis (LTEA) Assay for Alpha-fetoprotein (AFP) gene using HepaRG (AID 2283472)
# Outline: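 Human HepaRG cells plated 48 h, then switched to serum-free induction medium and exposed in duplicate for 48 h to 8-point half-log series from 100 uM in 0.5% DMSO. AFP mRNA by qRT-PCR, normalized to ACTB, GAPDH, POLR2A; bidirectional fit versus DMSO.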
# BCL2L11 (gene 10018) = assay: LTEA_HepaRG_BCL2L11: Life Technologies and Expression Analysis (LTEA) Assay for Bcl-2 (BCL2L11) gene using HepaRG (AID 2283473)
# Outline: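 Differentiated human HepaRG cells in serum-free induction medium were exposed in duplicate for 48 h to eight concentrations (top 100 uM, half-log steps, 0.5% DMSO). BCL2L11 mRNA was quantified by TaqMan qRT-PCR, normalized to ACTB/GAPDH/POLR2A, bidirectional fit versus DMSO.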
# [6] = read-out: Apolipoprotein A-V (APOA5) gene, APOA5 (gene 116519); assay: LTEA_HepaRG_APOA5: Life Technologies and Expression Analysis (LTEA) Assay for Apolipoprotein A-V (APOA5) gene using HepaRG (AID 2283474)
# Outline: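 Differentiated human HepaRG cells were exposed in duplicate for 48 h to eight half-log concentrations from 100 uM in 0.5% DMSO. APOA5 mRNA was quantified by TaqMan qRT-PCR, normalized to ACTB, GAPDH and POLR2A, and fitted bidirectionally against DMSO.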
# [7] = read-out: Apoptosis regulator Bcl-2 (Homo sapiens) (UniProt P10415); assay: LTEA_HepaRG_BCL2: Life Technologies and Expression Analysis (LTEA) Assay for Bcl-2 gene using HepaRG (AID 2283475)
# Outline: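 Differentiated HepaRG cells in serum-free induction medium were exposed for 48 h to eight half-log concentrations up to 100 uM in 0.5% DMSO, in duplicate. BCL2 mRNA was quantified by TaqMan qRT-PCR normalised to ACTB, GAPDH and POLR2A, with bidirectional fitting versus DMSO.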
# [8] = read-out: Bcl-2 (BID) gene, BID (gene 637); assay: LTEA_HepaRG_BID: Life Technologies and Expression Analysis (LTEA) Assay for Bcl-2 (BID) gene using HepaRG (AID 2283476)
# Outline: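 Differentiated HepaRG cells in serum-free induction medium were exposed in duplicate for 48 h to eight half-log concentrations up to 100 uM in 0.5% DMSO. BID mRNA was quantified by qRT-PCR, normalized to ACTB, GAPDH and POLR2A.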
# Caspase-3 (Homo sapiens) = Caspase-3 (Homo sapiens) (UniProt P42574); assay: LTEA_HepaRG_CASP3: Life Technologies and Expression Analysis (LTEA) Assay for cysteine-aspartic acid protease (CASP3) using HepaRG (AID 2283477)
# Sequence of Caspase-3 (Homo sapiens) (P42574 whole entry, looked up): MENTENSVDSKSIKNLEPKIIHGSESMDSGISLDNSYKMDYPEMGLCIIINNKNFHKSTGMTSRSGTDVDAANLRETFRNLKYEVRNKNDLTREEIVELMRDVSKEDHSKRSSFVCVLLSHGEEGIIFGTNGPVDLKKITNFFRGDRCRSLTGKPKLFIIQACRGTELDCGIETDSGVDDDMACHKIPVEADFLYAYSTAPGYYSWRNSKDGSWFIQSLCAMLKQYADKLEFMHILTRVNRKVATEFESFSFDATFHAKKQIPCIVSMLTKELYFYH
# Outline: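 Differentiated human HepaRG cells in serum-free induction medium were exposed 48 h to 8-point half-log concentrations from 100 uM (0.5% DMSO vehicle). CASP3 mRNA was measured by qRT-PCR, normalised to ACTB, GAPDH and POLR2A, with bidirectional fitting against DMSO.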
# Sequence of Apoptosis regulator Bcl-2 (Homo sapiens) (P10415 whole entry, looked up): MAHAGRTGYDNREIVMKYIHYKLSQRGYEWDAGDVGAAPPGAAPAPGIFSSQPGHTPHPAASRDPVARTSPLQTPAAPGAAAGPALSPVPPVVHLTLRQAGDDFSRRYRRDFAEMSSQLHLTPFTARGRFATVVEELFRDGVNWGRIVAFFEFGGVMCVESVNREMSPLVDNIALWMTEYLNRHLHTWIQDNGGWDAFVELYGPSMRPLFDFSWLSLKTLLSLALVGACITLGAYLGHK
SMILES,outcome [1],outcome [2],outcome [3],outcome [4],outcome [5],outcome (BCL2L11 (gene 10018)),outcome [6],outcome [7],outcome [8],outcome (Caspase-3 (Homo sapiens)),AC50 (Caspase-3 (Homo sapiens)),AC50 [5],AC50 [1],AC50 [3],AC50 [6],AC50 [7],AC50 (BCL2L11 (gene 10018)),AC50 [4],AC50 [8]
CC(C)(C)CC(C)(C)c1ccc(O)c(-n2nc3ccccc3n2)c1,inactive,inactive,inactive,inactive,inactive,inactive,inactive,inactive,inactive,inactive,,,,,,,,,
O=[N+]([O-])c1ccc(O)cc1,inactive,inactive,inactive,inactive,inactive,inactive,inactive,inactive,inactive,inactive,,,,,,,,,
CC(C)(C)c1cccc(C(C)(C)C)c1O,inactive,inactive,inactive,inactive,inactive,inactive,inactive,inactive,inactive,inactive,,,,,,,,,
CCCCCCCC(=O)O,inactive,inactive,inactive,inactive,inactive,inactive,inactive,inactive,inactive,,12.5 µM (active),,,,,,,,
CCCCCCC(=O)O,inactive,inactive,inactive,inactive,inactive,inactive,inactive,inactive,inactive,inactive,,,,,,,,,
Oc1cc2ccccc2c2ccccc12,inactive,inactive,inactive,inactive,inactive,inactive,inactive,inactive,inactive,inactive,,,,,,,,,
CC(C)(C)c1cc(C(C)(C)C)c(O)c(C(C)(C)C)c1,inactive,inactive,inactive,inactive,,inactive,inactive,inactive,inactive,inactive,,39.8 µM (active),,,,,,,
Oc1cccc(O)c1,inactive,inactive,inactive,inactive,inactive,inactive,inactive,inactive,inactive,inactive,,,,,,,,,
Cc1cc(CCN2CCN(c3nsc4ccccc34)CC2)cc2c1NC(=O)CC2(C)C,,inactive,,inactive,,inactive,,,inactive,inactive,,72.6 µM (active),50 µM (active),93 µM (active),75.9 µM (active),68.2 µM (active),,,
ClC1=C(Cl)C(Cl)(Cl)C(Cl)=C1Cl,inactive,inactive,inactive,inactive,inactive,inactive,inactive,inactive,inactive,inactive,,,,,,,,,
CC(C)CCCCCCOC(=O)CCCCC(=O)OCCCCCCC(C)C,inactive,inactive,inactive,inactive,inactive,inactive,inactive,inactive,inactive,inactive,,,,,,,,,
Nc1cccc2c(N)cccc12,inactive,inactive,inactive,inactive,inactive,inactive,inactive,inactive,inactive,inactive,,,,,,,,,
CN(C)C=O,inactive,inactive,inactive,inactive,inactive,inactive,inactive,inactive,inactive,inactive,,,,,,,,,
COCC(C)OCC(C)O (stereo not given),inactive,inactive,inactive,inactive,inactive,inactive,inactive,inactive,inactive,inactive,,,,,,,,,
COc1ccc([N+](=O)[O-])cc1N,inactive,inactive,inactive,inactive,inactive,inactive,inactive,inactive,inactive,inactive,,,,,,,,,
CCOC(=O)CC(O)(CC(=O)OCC)C(=O)OCC,inactive,inactive,inactive,inactive,inactive,inactive,inactive,inactive,inactive,inactive,,,,,,,,,

SMILES,outcome [1],outcome [2],outcome [3],outcome [4],outcome [5],outcome (BCL2L11 (gene 10018)),outcome [6],outcome [7],outcome [8],outcome (Caspase-3 (Homo sapiens)),AC50 (Caspase-3 (Homo sapiens)),AC50 [5],AC50 [1],AC50 [3],AC50 [6],AC50 [7],AC50 (BCL2L11 (gene 10018)),AC50 [4],AC50 [8]
CC(=O)NC1(c2cccc(F)c2)CCN(CC[C@@]2(c3ccc(Cl)c(Cl)c3)CN(c3ccccc3)C(=O)CO2)CC1,,inactive,inactive,inactive,,,inactive,inactive,inactive,inactive,,13.1 µM (active),19.6 µM (active),,,,59.6 µM (active),,
c1ccc2c(c1)ccc1ccccc12,inactive,inactive,inactive,inactive,inactive,inactive,inactive,inactive,inactive,inactive,,,,,,,,,
CC[C@H](C)[C@@H](C(=O)O)n1sc2ccccc2c1=O,inactive,inactive,inactive,inactive,inactive,inactive,inactive,inactive,inactive,inactive,,,,,,,,,
OC1CCC(C2CCCCC2)CC1 (stereo not given),inactive,inactive,inactive,inactive,inactive,inactive,inactive,inactive,inactive,inactive,,,,,,,,,
CCN(CC)CCNc1ccc(CNC=O)c2sc3ccc(OC)cc3c(=O)c12,inactive,inactive,inactive,,,,,inactive,inactive,,72.7 µM (active),11.5 µM (active),,,12.4 µM (active),,21.9 µM (active),76.7 µM (active),
CN1CCN(c2ccccc2/C=C2\SCCN(c3ccc(Cl)c(Cl)c3)C2=O)CC1,,inactive,inactive,inactive,,inactive,inactive,inactive,,inactive,,11.5 µM (active),15.8 µM (active),,,,,,83.9 µM (active)
C#C[C@]1(O)CC[C@H]2[C@@H]3CCC4=CC(=O)CC[C@@H]4[C@H]3CC[C@@]21C,,inactive,inactive,,inactive,inactive,,inactive,inactive,inactive,,,10.1 µM (active),,9.92 µM (active),,,9.92 µM (active),
O=C(O)Cc1cc(I)c(Oc2cc(I)c(O)c(I)c2)c(I)c1,,inactive,inactive,,,inactive,,,inactive,inactive,,37.5 µM (active),13.6 µM (active),,57.7 µM (active),21.7 µM (active),,45.7 µM (active),
CCCOC(=O)c1ccc(O)cc1,inactive,inactive,inactive,inactive,inactive,inactive,inactive,inactive,inactive,inactive,,,,,,,,,
O=C(O)c1ccccc1C(c1ccc(O)cc1)c1ccc(O)cc1,inactive,inactive,inactive,inactive,inactive,inactive,inactive,inactive,inactive,inactive,,,,,,,,,
CCCCOCCO,inactive,inactive,inactive,inactive,inactive,inactive,inactive,inactive,inactive,inactive,,,,,,,,,
COC(=O)CCCCC(=O)OC,inactive,inactive,inactive,inactive,inactive,inactive,inactive,inactive,inactive,inactive,,,,,,,,,
O=c1c(-c2ccc(O)cc2)coc2cc(O)ccc12,inactive,inactive,inactive,inactive,inactive,inactive,inactive,inactive,inactive,inactive,,,,,,,,,
C[C@@H]1C[C@H]2[C@@H]3CCC4=CC(=O)C=C[C@]4(C)[C@@]3(F)[C@@H](O)C[C@]2(C)[C@@]1(O)C(=O)COP(=O)(O)O,inactive,inactive,inactive,inactive,inactive,inactive,inactive,inactive,inactive,inactive,,,,,,,,,
CCC(=C(c1ccc(O)cc1)c1ccc(OCCN(C)C)cc1)c1ccccc1,inactive,inactive,inactive,,inactive,,inactive,inactive,inactive,,89.8 µM (active),,,,,,82.9 µM (active),75.2 µM (active),
